Only some compounds are listed: those with a hit (about 19% of all), similar ones and a draw of the others.
TDP1 inh: blocks human tyrosyl-DNA phosphodiesterase 1. AID 485290. Q9NUW8. Potency, µM (titrated, usually from 130 µM), for inactives: at the highest dose activity change, negative = inhibition, usual class: inhibitors. recombinant TDP1, AlphaScreen DNA substrate cleavage. 0.28% of 350,000 active; note: potency is the fitted concentration of half-maximal effect; % is set by controls: 0 for no effect and ±100 for the full control effect; nearly all actives have a fitted effect of over 40% in size
Target sequence (Q9NUW8 whole entry, looked up): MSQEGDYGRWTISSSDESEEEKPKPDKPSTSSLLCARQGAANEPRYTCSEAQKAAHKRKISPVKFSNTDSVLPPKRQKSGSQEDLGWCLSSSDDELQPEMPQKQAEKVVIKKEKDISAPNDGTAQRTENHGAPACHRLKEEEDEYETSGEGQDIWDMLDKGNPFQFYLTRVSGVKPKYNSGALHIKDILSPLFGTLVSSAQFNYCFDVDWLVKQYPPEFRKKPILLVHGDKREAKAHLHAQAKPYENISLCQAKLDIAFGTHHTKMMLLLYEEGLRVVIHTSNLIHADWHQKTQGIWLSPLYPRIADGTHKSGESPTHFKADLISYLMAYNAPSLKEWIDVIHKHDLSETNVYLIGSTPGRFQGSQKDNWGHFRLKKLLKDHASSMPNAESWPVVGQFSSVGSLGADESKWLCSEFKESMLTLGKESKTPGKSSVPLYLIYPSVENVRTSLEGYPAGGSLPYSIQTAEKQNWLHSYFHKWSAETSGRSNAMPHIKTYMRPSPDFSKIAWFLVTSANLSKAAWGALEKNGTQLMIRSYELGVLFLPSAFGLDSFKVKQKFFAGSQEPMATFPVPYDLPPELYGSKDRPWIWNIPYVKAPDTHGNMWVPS
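E. coli-derived human Tdp1, 1 nM final. Cpd preinc 15 min RT; substrate 15 nM final, 5 min RT; AS bead mix 10 ug/ml final, 10 min RT. Signal loss = tyrosine-FITC cleavage. No-enzyme wells = max signal.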
TGFb inhibitor: blocks TGF-b signaling; HepG2 CAGA-GFP TGF-b/SMAD3 reporter, GFP fluorescence, 18 h; TGF-beta stimulated, 500 pg/mL final; Potency, µM (series often up to 46.1 µM), for the others: top-dose activity, negative = inhibition, most hits filed as inhibitors; 1.2% of 410,000 active; AID 588855; note: potency is the fitted concentration of half-maximal effect; % is set by controls: 0 for no effect and ±100 for the full control effect; nearly all actives have a fitted effect of over 65% in size
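First, reporter cells (HEPG2 CAGA-GFP) rested 2 h at 37 degrees C. Next, compounds were pinned in and TGF-beta added to 500 pg/mL final. After 18 h, GFP was imaged per cell and summed per well.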
TDP1 cell CPT: growth inhibition of DT40 Tdp1-/-;hTDP1 cells with camptothecin (screen for TDP1 inhibitors); chicken DT40 Tdp1-/-;hTDP1 cells + 20 nM CPT, ATP luminescence, 48 h; 12% of 420,000 active; AID 686979; Potency, µM (series often up to 46.2 µM), inactives show top-dose activity change, negative = growth inhibition, most hits filed as inhibitors; note: potency is the fitted concentration of half-maximal effect; % is set by controls: 0 for no effect and ±100 for the full control effect; nearly all actives have a fitted effect of over 55% in size
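Chicken DT40 Tdp1-/- cells complemented with human TDP1, 400 cells/well, exposed to compounds plus 20 nM camptothecin for at least 48 h at 37 C; viability read as ATP content by CellTiter-Glo luminescence.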
TDP1 cell noCPT: qHTS for Inhibitors of human tyrosyl-DNA phosphodiesterase 1 (TDP1): qHTS in cells in absence of CPT; DT40 Tdp1-/- hTDP1 cells, no CPT, ATP luminescence, 48 h; Potency, µM (titrated, usually from 46.2 µM), inactives show top-dose activity change, negative = growth inhibition, actives largely listed as inhibitors; 15% of 420,000 active; note: potency is the fitted concentration of half-maximal effect; % is set by controls: 0 for no effect and ±100 for the full control effect; nearly all actives have a fitted effect of over 55% in size
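DT40 Tdp1-/-;hTDP1 cells, no CPT (DMSO vehicle only), 400 cells/well; compounds pin-transferred; ≥48 hr, 37 °C; CellTiter-Glo 30 min RT dark, luminescence read.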
HepG2 viability: kills HepG2 cells in TGF-b inhibitor counter-screen. 0.76% of 410,000 active. Potency, µM (titrated, usually from 46.1 µM), for the others: at the highest dose activity change, negative = cytotoxicity, hits mostly cytotoxic. HepG2 CAGA-GFP viability, ATP luminescence, 18 h; note: potency is the fitted concentration of half-maximal effect
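HepG2 CAGA-GFP cells (1000/well, DMEM with 1% FBS) received compound, then TGF-beta at 500 pg/mL final, and were incubated 18 hours at 37 degrees C. Viability was read by CellTiter-Glo luminescence. Media-only wells were set as complete cell-killing and DMSO as no toxicity.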
IL-1B inflam inh: inhibitors of inflammasome signaling (IL-1 beta secretion) | THP-1 LPS/ATP IL-1B secretion, AlphaLISA, 16 h; active compounds read low | activity change, % at 57.5 µM | 4.7% of 360,000 active; in the data active = activity change below about -50%; inconclusive = mostly about -30% to -49%; note: % is set by controls: 0 for no effect and ±100 for the full control effect
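THP-1 cells pretreated 1 hr with compounds (up to 57.5 uM final), then stimulated with LPS (250 ng/mL final) plus ATP (1.25 mM final); secreted IL-1B measured by AlphaLISA after 16 hr, decreased signal indicating inhibition.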
Starred values were filed as active, the others as inactive; i = inactive; ? = inconclusive; / = no result shown; ! = a repeat was not active; [ ] = another dose, or the depositor's remark. Unless noted, calls come from the whole dose curve; as a rule, active = well fitted curve in the direction sought with a large enough effect; inconclusive = small, poorly fitted or top-dose-only effect, or another doubt; inactive = no such curve, though single readings can be large; an effect the other way counts as inactive or inconclusive.

SMILES | TDP1 inh | TGFb inhibitor | TDP1 cell CPT | TDP1 cell noCPT | HepG2 viability | IL-1B inflam inh
COC(=O)c1ccc(COC(=O)CNC(=O)CNC(=O)c2ccc(C)cc2)cc1 | -5% | -13% | -16% | 16% | -23% | -13
CCOC(=O)c1ccc(-c2ccc(/C=N/NC(=O)CN(c3cccc(C)c3)S(C)(=O)=O)o2)cc1 | -11% | 0% | ? | 15µM* | -2% | 13
Cc1ccc(C)c(N=C2CCCN2Cc2ccccc2)c1C#N | -1% | -7% | ? | 16µM* | -26% | 6
CCOC(=O)NNc1ccc(N(CC)CC(C)O)nn1 (centres undefined) | / | / | -29% | -22% | / | /
OC[C@@H]1CN(Cc2ccc(F)cc2)C[C@H](n2cnc3c(N4CCN(c5ccccc5)CC4)ncnc32)O1 | / | ? | 18µM* | 10µM* | -27% | -1
Cc1ccc(-c2nnc(SCC(=O)N3CCOCC3)nc2-c2ccc(C)cc2)cc1 | 5% | 14% | 21µM* | ? | -9% | -7
COc1ccccc1Nc1sc(C(=O)c2ccc(C)cc2C)c(N)c1S(=O)(=O)c1ccccc1 | 4% | 2% | / | / | -20% | /
CCOc1ccc2nc(SCC(=O)NCc3ccco3)sc2c1 | -1% | -15% | ? | 23µM* | -40% | 28
CC(C)c1ccc(NC(=O)CN2C(=O)c3cccc4cccc2c34)cc1 | 2% | ? | -17% | -7% | -1% | /
COC(=O)c1ccccc1NC(=O)CSc1nc(-c2ccco2)cc(C(F)(F)F)n1 | -1% | 2% | 4.1µM* | 4.6µM* | -3% | 43
O=C(NC1CC2CCCC(C1)N2C(=O)Nc1cccc(F)c1)C1CC1 (centres undefined) | / | -4% | -3% | -3% | -14% | -9
C[C@@H]1C[C@@H]2OC(=O)[C@]3(C)[C@H]2[C@@H](OC3(C)O)[C@]2(C)C(=O)C=C[C@H]12 (some centres undefined) | -2% | -5% | 18µM* | ? | -54% | -90*
COc1ccc(NC(=O)Cn2ncc3c2-c2ccccc2OC3)cc1Cl | 0% | ? | ? | 15µM* | -7% | /
CCCOc1ccc(NC(=O)CC2C(=O)N(Cc3ccccc3)C(=S)N2Cc2cccs2)cc1 (centres undefined) | -3% | ? | 9.2µM* | 21µM* | -24% | ?
O=c1[nH]c(=O)n([C@@H]2O[C@H](CO)[C@@H](O)[C@H]2O)cc1Br | 8%[56.1 µM] | / | 3% | -24% | / | /
Cc1ccc(S(=O)(=O)NC2=C(N3CCN(c4ccccc4F)CC3)C(=O)c3ccccc3C2=O)cc1 | 10% | -22% | 23µM* | ? | 9% | -64*!
COc1cccc(CN2C(=O)NC(C)(C3CCN(Cc4cnn(C)c4C)CC3)C2=O)c1OC (centres undefined) | / | / | 4% | 0% | / | /
Cc1ccc(N=C2C(=O)Nc3ccccc32)c(C)c1 | / | 13% | 4% | -4% | -8% | -7
Fc1ccc(NC(=S)N2CCOCC2)c(F)c1 | 0% | 7% | 0% | 14% | -3% | 4
Cc1cc(C)c(NC(=O)CN(C)CC(=O)Nc2cccc(S(=O)(=O)N(C)c3ccccc3)c2)c(C)c1 | 2% | ? | ? | 23µM* | -3% | ?
CCOC(=O)N1CCC(N(CCOC)C(=O)Nc2ccc(Cl)cc2)CC1 | 1% | -45% | ? | 15µM* | 3% | 0
Cc1nc2ccccc2c(=O)n1NCc1cc(Br)cs1 | 1% | -2% | ? | 15µM* | -2% | 0
COc1ccc(O)c(/C=N/NC(=O)CCC(=O)Nc2ccc(C)cc2)c1 | / | -29% | ? | 21µM* | -8% | 68
CC(C)(C)OC(=O)N1CCC(c2c(C(=O)NC3CCN(Cc4ccccc4)CC3)cnn2-c2cccc(F)c2)CC1 | -7% | ? | 12µM* | 9.2µM* | -33% | /
Cc1ccc(/C=N/NC(=O)c2ccc3c(c2)OCCO3)s1 | 4% | -1% | 21µM* | 21µM* | -13% | 16
SMILES | TDP1 inh | TGFb inhibitor | TDP1 cell CPT | TDP1 cell noCPT | HepG2 viability | IL-1B inflam inh
CC(C)Cn1c(N)c(C(=O)CSc2ncn[nH]2)c(=O)n(C)c1=O | / | 16% | -28% | ? | 1% | 33
CCOc1ccc(NC(=O)CCNS(=O)(=O)c2ccc3c(c2)CC(C)N3C(C)=O)cc1 (centres undefined) | 1% | 14% | 15µM* | 23µM* | -6% | 4
CC(O)(c1ccc(F)c(F)c1)c1nc(-c2cc(F)cc(F)c2)cs1 (centres undefined) | / | ? | ? | 16µM* | -53% | 19
O=C(NCCCN1CCCCCC1)[C@@H](c1ccccc1)C1CCCCC1 | 12%[56.1 µM] | / | 11µM* | 11µM* | / | /
CC1CCN(S(=O)(=O)c2ccc(C(=O)Nc3nnc(-c4ccco4)o3)cc2)CC1 | 5% | -20% | 15µM* | 18µM* | -11% | i
COc1ccc(OC)c(C(=O)COC(=O)c2cccnc2SC)c1 | -16% | -14% | 3% | -24% | -26% | 12
CCOC(=O)N1CCN(S(=O)(=O)c2ccc(C(=O)N(CCCN(C)C)c3nc4c(F)cc(F)cc4s3)cc2)CC1 | 1% | 0% | 15% | -14% | -8% | -6
CC(=O)/C(C#N)=C1\NC(=O)C(Cc2ccc(C)c(C)c2)S1 (centres undefined) | 3% | 11% | 0.58µM* | 0.073µM* | -36% | 59
CC(=O)Nc1ccc(S(=O)(=O)n2cnc3cc(C)c(C)cc32)cc1 | -4% | -3% | 8.2µM* | 18µM* | -15% | 10
CCCCn1cnc2cc(NCc3ccccc3Cl)ccc21 | 14% | ? | ? | ? | -35% | /
Cc1cccc(NC(=O)N2CCC(CN3CCOCC3)CC2)c1C | 1% | 7% | -7% | -1% | 0% | /
O=C(/C=C/c1cccs1)c1ccc(Br)cc1 | 2% | ? | ? | ? | -32% | ?
COc1cccc(-c2ccc(NC(=O)C3CCCN(Cc4cnc(N(C)C)s4)C3)cc2)c1 (centres undefined) | 11% | ? | 18µM* | 23µM* | -39% | 15
COc1ccc(/C=N/NC(=O)c2ccc3c(c2)OCCO3)cc1[N+](=O)[O-] | 3% | -7% | 3% | 2% | -23% | -4
CC(=O)N1CCCc2ccc(NS(=O)(=O)c3cccc(Cl)c3)cc21 | 6% | 30% | -1% | -28% | 8% | /
Cc1cccc(N(C(=O)c2snc(C(N)=O)c2N)C(C)C(=O)NCC2CCCO2)c1 (centres undefined) | 4% | 3% | -2% | -22% | -7% | ?

Screening results: PubChem BioAssay, National Center for Advancing Translational Sciences (NCATS)
